{"source": "PubChem BioAssay (NCATS)", "key": {"[1]": {"target": "Glucocorticoid receptor (Homo sapiens) (UniProt P04150)", "sequence (P04150 whole entry, looked up)": "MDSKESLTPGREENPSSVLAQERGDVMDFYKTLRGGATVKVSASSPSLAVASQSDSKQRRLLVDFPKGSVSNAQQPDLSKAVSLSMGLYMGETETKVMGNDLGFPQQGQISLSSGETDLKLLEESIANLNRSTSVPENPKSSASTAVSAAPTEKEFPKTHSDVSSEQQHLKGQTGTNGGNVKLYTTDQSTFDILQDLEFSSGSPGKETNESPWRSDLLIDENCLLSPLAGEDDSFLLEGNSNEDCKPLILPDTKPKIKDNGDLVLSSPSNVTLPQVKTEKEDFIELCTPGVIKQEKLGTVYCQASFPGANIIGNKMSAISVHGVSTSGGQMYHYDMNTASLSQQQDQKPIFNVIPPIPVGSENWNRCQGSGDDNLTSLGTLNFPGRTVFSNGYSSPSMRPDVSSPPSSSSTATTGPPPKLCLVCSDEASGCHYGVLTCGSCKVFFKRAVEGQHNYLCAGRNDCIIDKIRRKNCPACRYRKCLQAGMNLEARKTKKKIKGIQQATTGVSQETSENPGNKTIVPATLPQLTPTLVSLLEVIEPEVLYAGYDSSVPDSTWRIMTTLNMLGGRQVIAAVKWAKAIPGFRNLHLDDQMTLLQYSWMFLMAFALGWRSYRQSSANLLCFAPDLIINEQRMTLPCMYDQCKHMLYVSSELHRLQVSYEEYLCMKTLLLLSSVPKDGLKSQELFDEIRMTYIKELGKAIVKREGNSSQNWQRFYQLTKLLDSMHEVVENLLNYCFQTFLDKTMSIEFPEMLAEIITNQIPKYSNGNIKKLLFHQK", "assay": "qHTS assay for small molecule antagonists of glucocorticoid receptor signaling (AID 588533; active = well fitted inhibition curve with a large enough effect in the signal ratio, with a control signal flat, not every such curve was filed as active; the % refers to the signal ratio)", "how_it_was_run": "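Antagonist-mode qHTS: compound titrations added to GRE-bla HeLa cells, then dexamethasone 2 nM final; 18 h, 37 C. CCF4 FRET fluorescence normalized to dexamethasone and DMSO; IC50 from Hill fit.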"}, "[2]": {"assay": "qHTS assay for small molecule antagonists of peroxisome proliferator-activated receptor delta signaling (AID 588535; active = well fitted inhibition curve with a large enough effect in the signal ratio, with a control signal flat, not every such curve was filed as active; the % refers to the signal ratio; note: potency is the fitted concentration of half-maximal effect;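 for max response: cells co-treated with a PPAR-delta agonist as stimulator during compound exposure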)", "conditions": "HEK293T PPARd-UAS-bla, beta-lactamase FRET ratio, 18 h; 460 nm channel", "how_it_was_run": "(§1)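 Titrations were run on PPAR-delta-UAS-bla HEK293T cells in charcoal/dextran-stripped serum, incubated 18 h at 37 C. CCF4 fluorescence (460/530 nm) after 2 h RT; Hill equation yields IC50 and maximal response.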"}, "[3]": {"target": "Peroxisome proliferator-activated receptor delta (Homo sapiens) (UniProt Q03181)", "sequence (Q03181 whole entry, looked up)": "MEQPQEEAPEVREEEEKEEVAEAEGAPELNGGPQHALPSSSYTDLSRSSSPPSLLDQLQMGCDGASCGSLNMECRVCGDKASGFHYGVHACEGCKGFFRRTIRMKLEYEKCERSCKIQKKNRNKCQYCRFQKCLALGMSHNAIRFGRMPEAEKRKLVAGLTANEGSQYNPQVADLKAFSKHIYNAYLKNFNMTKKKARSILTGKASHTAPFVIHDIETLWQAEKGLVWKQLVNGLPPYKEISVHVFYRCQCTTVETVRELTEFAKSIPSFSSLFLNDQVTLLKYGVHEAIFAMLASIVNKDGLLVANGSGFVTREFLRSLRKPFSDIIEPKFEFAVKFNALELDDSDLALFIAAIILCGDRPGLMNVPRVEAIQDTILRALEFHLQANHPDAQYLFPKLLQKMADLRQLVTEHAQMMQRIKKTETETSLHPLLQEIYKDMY", "assay": "qHTS assay for small molecule antagonists of peroxisome proliferator-activated receptor delta signaling (AID 588535)", "how_it_was_run": "as §1"}, "[4]": {"target": "Peroxisome proliferator-activated receptor gamma (Homo sapiens) (UniProt P37231)", "sequence (P37231 whole entry, looked up)": "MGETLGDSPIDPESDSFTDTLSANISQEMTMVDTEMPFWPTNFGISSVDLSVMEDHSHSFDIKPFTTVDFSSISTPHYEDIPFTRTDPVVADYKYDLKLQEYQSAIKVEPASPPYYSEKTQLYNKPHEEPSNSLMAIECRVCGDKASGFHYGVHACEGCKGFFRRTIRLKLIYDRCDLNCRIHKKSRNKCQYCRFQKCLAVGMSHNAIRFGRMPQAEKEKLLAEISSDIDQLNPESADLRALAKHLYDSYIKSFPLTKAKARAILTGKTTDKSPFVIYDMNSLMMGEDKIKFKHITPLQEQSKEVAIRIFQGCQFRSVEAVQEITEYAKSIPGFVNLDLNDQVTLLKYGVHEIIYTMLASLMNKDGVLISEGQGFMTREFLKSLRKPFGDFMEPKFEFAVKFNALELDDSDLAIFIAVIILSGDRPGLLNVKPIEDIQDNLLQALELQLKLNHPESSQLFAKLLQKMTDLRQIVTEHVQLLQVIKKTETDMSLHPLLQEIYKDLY", "assay": "qHTS assay for small molecule antagonists of peroxisome proliferator-activated receptor gamma signaling (AID 588537; active = well fitted inhibition curve with a large enough effect in the signal ratio, with a control signal flat, not every such curve was filed as active; the % refers to the signal ratio)", "how_it_was_run": "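Antagonist-mode β-lactamase reporter screen run as a titration series. HEK293 PPARγ-UAS-bla cells are stimulated with rosiglitazone (50 nM final) for 16 h, then CCF4 is read at 460/530 nm. Data are scaled between DMSO and rosiglitazone and fitted to the Hill equation.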"}, "[5]": {"assay": "qHTS assay for small molecule agonists of retinoid X receptor alpha signaling (AID 588544)", "conditions": "HEK293T RXRa-UAS-bla, beta-lactamase reporter, 18 h; 530 nm emission"}, "[6]": {"target": "Thyroid hormone receptor beta (Homo sapiens) (UniProt P10828)", "sequence (P10828 whole entry, looked up)": "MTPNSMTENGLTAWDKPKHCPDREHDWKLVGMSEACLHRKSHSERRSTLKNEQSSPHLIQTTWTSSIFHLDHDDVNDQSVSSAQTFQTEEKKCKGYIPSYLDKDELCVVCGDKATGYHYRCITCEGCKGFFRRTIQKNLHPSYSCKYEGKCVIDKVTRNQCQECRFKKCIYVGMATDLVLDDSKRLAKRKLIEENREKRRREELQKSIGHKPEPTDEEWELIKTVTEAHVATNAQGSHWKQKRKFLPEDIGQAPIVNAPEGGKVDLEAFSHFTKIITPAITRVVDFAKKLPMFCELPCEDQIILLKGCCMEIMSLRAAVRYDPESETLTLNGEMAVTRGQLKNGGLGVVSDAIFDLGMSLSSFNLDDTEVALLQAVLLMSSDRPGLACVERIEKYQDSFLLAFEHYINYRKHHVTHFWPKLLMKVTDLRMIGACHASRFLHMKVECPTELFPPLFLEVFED", "assay": "qHTS assay for small molecule antagonists of thyroid hormone receptor beta signaling (AID 588547; active = well fitted inhibition curve with a large enough effect in the signal ratio, with a control signal flat, not every such curve was filed as active; the % refers to the signal ratio)", "conditions": "TR-UAS-bla HEK293, beta-lactamase ratio, antagonist mode, 18 h", "how_it_was_run": "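Inhibition of T3-driven (0.4nM final) beta-lactamase reporter activity was measured over 0.59 nM to 92 uM compound after 18 h at 37 C. The cells were GripTite HEK293 TR-UAS-bla in charcoal/dextran-stripped serum, with CCF4 ratio read-out and IC50 from Hill fits.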"}, "[7]": {"assay": "qHTS assay for small molecule agonists of the antioxidant response element (ARE) signaling pathway (AID 651741; active = well fitted activation curve with a large enough effect in the signal ratio; the % refers to the signal ratio)", "how_it_was_run": "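Beta-lactamase reporter under ARE control in HepG2 cells, 2,000 per well, was induced by 16 h compound treatment at 37 C. Read-out was fluorescence from LiveBLAzer B/G FRET substrate after 2 h at room temperature.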"}, "[8]": {"target": "Bile acid receptor (Homo sapiens) (UniProt Q96RI1)", "sequence (Q96RI1 whole entry, looked up)": "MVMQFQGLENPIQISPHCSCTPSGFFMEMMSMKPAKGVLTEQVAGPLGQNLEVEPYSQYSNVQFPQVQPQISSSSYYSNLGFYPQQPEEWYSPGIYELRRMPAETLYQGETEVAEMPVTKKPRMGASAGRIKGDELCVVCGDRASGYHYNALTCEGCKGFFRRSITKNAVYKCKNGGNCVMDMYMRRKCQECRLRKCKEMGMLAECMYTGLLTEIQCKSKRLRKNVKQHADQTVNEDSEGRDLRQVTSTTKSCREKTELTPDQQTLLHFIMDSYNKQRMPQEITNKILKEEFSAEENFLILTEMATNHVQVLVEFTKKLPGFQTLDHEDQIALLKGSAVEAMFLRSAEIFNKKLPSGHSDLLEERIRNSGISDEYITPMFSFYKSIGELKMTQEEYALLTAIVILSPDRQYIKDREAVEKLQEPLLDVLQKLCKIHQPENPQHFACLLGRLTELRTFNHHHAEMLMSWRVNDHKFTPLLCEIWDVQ", "assay": "qHTS assay for small molecule antagonists of farnesoid X receptor signaling (AID 588526)", "how_it_was_run": "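Beta-lactamase reporter antagonist mode: HEK293T FXR-UAS-bla cells, titrated compound, CDCA stimulation, 16 h 37 C, CCF4 dye 2 h RT. Data normalized to CDCA 50 uM and DMSO; Hill-fit IC50.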"}, "[9]": {"target": "Bile acid receptor (Homo sapiens) (UniProt Q96RI1)", "assay": "qHTS assay for small molecule agonists of farnesoid X receptor signaling (AID 588527)", "conditions": "HEK293T FXR-UAS-bla, beta-lactamase ratio, 16 h; activation: stronger effect = higher value", "how_it_was_run": "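Read-out: beta-lactamase reporter fluorescence with CCF4 substrate in GeneBLAzer FXR-UAS-bla HEK293T cells, after 16 h compound exposure at 37 C. Response scaled between DMSO basal (0%) and chenodeoxycholic acid at 100 uM (100%).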"}, "[10]": {"assay": "qHTS assay for small molecule activators of the human pregnane X receptor (PXR) signaling pathway (AID 720659; call rule not given here)"}, "[11]": {"target": "Androgen receptor (Homo sapiens) (UniProt P10275)", "sequence (P10275 whole entry, looked up)": "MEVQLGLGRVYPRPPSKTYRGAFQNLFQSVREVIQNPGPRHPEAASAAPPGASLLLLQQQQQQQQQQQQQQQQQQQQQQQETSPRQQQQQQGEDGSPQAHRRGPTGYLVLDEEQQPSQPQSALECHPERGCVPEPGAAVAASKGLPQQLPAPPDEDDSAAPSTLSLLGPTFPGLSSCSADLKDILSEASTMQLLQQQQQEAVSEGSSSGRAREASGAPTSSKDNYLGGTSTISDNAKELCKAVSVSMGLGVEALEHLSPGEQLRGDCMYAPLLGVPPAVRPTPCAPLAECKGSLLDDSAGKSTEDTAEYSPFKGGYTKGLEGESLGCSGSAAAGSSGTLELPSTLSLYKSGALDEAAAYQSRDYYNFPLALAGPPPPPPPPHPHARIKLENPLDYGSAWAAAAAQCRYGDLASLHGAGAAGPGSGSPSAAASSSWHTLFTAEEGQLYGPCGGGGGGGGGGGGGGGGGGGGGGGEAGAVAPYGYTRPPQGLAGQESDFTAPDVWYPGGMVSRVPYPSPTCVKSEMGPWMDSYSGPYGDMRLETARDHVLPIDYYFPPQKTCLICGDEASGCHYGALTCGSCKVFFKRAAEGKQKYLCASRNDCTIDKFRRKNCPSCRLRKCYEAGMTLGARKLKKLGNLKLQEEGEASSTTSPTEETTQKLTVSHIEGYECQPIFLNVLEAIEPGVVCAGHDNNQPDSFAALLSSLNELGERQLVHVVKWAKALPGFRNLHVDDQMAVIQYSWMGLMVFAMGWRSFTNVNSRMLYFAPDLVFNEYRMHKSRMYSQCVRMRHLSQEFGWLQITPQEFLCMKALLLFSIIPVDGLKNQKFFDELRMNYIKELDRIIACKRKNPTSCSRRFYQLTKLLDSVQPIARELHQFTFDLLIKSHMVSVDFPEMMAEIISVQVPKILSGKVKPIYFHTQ", "assay": "qHTS assay for small molecule agonists of androgen receptor signaling (AID 588515; active = well fitted curve in the direction sought with a large enough effect in the signal ratio, with a control signal flat; the % refers to the signal ratio)", "conditions": "AR-UAS-bla HEK293, beta-lactamase ratio, agonist 16 h; stronger effect = higher value", "how_it_was_run": "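Stimulation of an AR-responsive β-lactamase reporter in GripTite HEK293 cells was measured after 16 h compound exposure at 37 °C, via CCF4 fluorescence after 2 h RT. EC50 from Hill fits, normalized to R1881 at 30 nM.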"}, "[12]": {"target": "Androgen receptor (Homo sapiens) (UniProt P10275)", "assay": "qHTS assay for small molecule antagonists of androgen receptor signaling (AID 588516; active = well fitted curve in the direction sought with a large enough effect in the signal ratio, with a control signal flat, not every such curve was filed as active; the % refers to the signal ratio)", "how_it_was_run": "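HEK293 AR-UAS-bla cells, 10% dialyzed FBS medium; cpd titration + R1881 10 nM final, 16 h 37 C; CCF4 2 h RT; FRET ratio; IC50/efficacy via Hill fit.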"}}, "note": "Values joined by “and” are separate entries in the source; they are usually repeats but may differ in a detail not shown here. Equal entries are not always repeated. Results filed as inconclusive are left out. Entries that show only a call come without a potency. Active and inactive are the calls of the source. Unless noted, calls come from the whole dose curve. Throughout, for activity change % (negative = inhibition): series mostly up to about 77 µM. Throughout, for potency: potency is the fitted concentration of half-maximal effect.", "data": [{"smiles": "CC(C)C(=O)OCC(C)(C)C(OC(=O)C(C)C)C(C)C", "note": "(stereo not drawn)", "values": [{"measurement": "Potency", "setting": "[1]", "value": "inactive"}, {"measurement": "max response", "setting": "[2]", "value": -3.86, "unit": "%"}, {"measurement": "Potency", "setting": "[3]", "value": "inactive"}, {"measurement": "Potency", "setting": "[4]", "value": "inactive"}, {"measurement": "max response", "setting": "[5]", "value": -9.99, "unit": "%"}, {"measurement": "activity change % (negative = inhibition)", "setting": "[6]", "value": "4.21% (inactive)"}, {"measurement": "Potency", "setting": "[7]", "value": "inactive"}]}, {"smiles": "COC(=O)c1ccccc1S(=O)(=O)NC(=O)N(C)c1nc(C)nc(OC)n1", "values": [{"measurement": "Potency", "setting": "[8]", "value": "inactive"}, {"measurement": "activation", "setting": "[9]", "value": "1.44% (inactive)"}, {"measurement": "max response", "setting": "[2]", "value": -42.2, "unit": "%"}, {"measurement": "Potency", "setting": "[3]", "value": "inactive"}, {"measurement": "Potency", "setting": "[4]", "value": "inactive"}, {"measurement": "max response", "setting": "[5]", "value": -6.9, "unit": "%"}, {"measurement": "activity change % (negative = inhibition)", "setting": "[6]", "value": "9.61% (inactive)"}, {"measurement": "Potency", "setting": "[7]", "value": "inactive"}, {"measurement": "outcome", "setting": "[10]", "value": "inactive"}]}, {"smiles": "C/C(=N\\NC(=O)Nc1cc(F)cc(F)c1)c1ncccc1C(=O)O", "values": [{"measurement": "Potency", "setting": "[8]", "value": "inactive"}, {"measurement": "activation", "setting": "[9]", "value": "-2.37% (inactive) and 0.898% (inactive)"}, {"measurement": "Potency", "setting": "[1]", "value": "inactive"}, {"measurement": "max response", "setting": "[5]", "value": "4% and -10.7%"}, {"measurement": "activity change % (negative = inhibition)", "setting": "[6]", "value": "-6.39% (inactive)"}, {"measurement": "Potency", "setting": "[7]", "value": "inactive"}]}, {"smiles": "c1cc[n+]2c(c1)-c1cccc[n+]1CC2", "values": [{"measurement": "Potency", "setting": "[1]", "value": "inactive"}, {"measurement": "max response", "setting": "[2]", "value": 45.8, "unit": "%"}, {"measurement": "Potency", "setting": "[3]", "value": "inactive"}, {"measurement": "Potency", "setting": "[4]", "value": "inactive"}, {"measurement": "max response", "setting": "[5]", "value": -27.8, "unit": "%"}, {"measurement": "activity change % (negative = inhibition)", "setting": "[6]", "value": "10.8% (inactive)"}, {"measurement": "Potency", "setting": "[7]", "value": "8.63 µM (active)"}]}, {"smiles": "CCCCC(CC)COC(=O)Cl", "note": "(stereo not drawn)", "values": [{"measurement": "Potency", "setting": "[8]", "value": "inactive"}, {"measurement": "activation", "setting": "[9]", "value": "1.19% (inactive)"}, {"measurement": "Potency", "setting": "[4]", "value": "inactive"}, {"measurement": "max response", "setting": "[5]", "value": -16.3, "unit": "%"}, {"measurement": "activity change % (negative = inhibition)", "setting": "[6]", "value": "-1.19% (inactive)"}, {"measurement": "Potency", "setting": "[7]", "value": "inactive"}, {"measurement": "outcome", "setting": "[10]", "value": "inactive"}]}, {"smiles": "COc1nc(C)nc(NC(=O)NS(=O)(=O)c2ccccc2Cl)n1", "values": [{"measurement": "Potency", "setting": "[1]", "value": "inactive"}, {"measurement": "Potency", "setting": "[4]", "value": "inactive"}, {"measurement": "max response", "setting": "[5]", "value": -7.69, "unit": "%"}, {"measurement": "Potency", "setting": "[7]", "value": "inactive"}, {"measurement": "outcome", "setting": "[10]", "value": "inactive"}]}, {"smiles": "O=S(=O)(O)C(F)(F)C(F)(F)C(F)(F)C(F)(F)C(F)(F)C(F)(F)F", "values": [{"measurement": "Potency", "setting": "[8]", "value": "inactive"}, {"measurement": "activation", "setting": "[9]", "value": "-1.09% (inactive) and 0.298% (inactive)"}, {"measurement": "Potency", "setting": "[1]", "value": "inactive"}, {"measurement": "max response", "setting": "[2]", "value": "-35.3% and 95.7%"}, {"measurement": "Potency", "setting": "[3]", "value": "inactive"}, {"measurement": "Potency", "setting": "[4]", "value": "inactive"}, {"measurement": "max response", "setting": "[5]", "value": "-12.5% and -11.4%"}, {"measurement": "activity change % (negative = inhibition)", "setting": "[6]", "value": "23.1% (inactive)"}, {"measurement": "outcome", "setting": "[10]", "value": "inactive"}]}, {"smiles": "CNC(=O)O/N=C(\\SC)C(=O)N(C)C", "values": [{"measurement": "activation", "setting": "[11]", "value": "-0.759% (inactive)"}, {"measurement": "Potency", "setting": "[12]", "value": "inactive"}, {"measurement": "max response", "setting": "[2]", "value": 22.2, "unit": "%"}, {"measurement": "Potency", "setting": "[3]", "value": "inactive"}, {"measurement": "activity change % (negative = inhibition)", "setting": "[6]", "value": "0.203% (inactive)"}, {"measurement": "outcome", "setting": "[10]", "value": "inactive"}]}, {"smiles": "C=C(C)CN(CC)c1c([N+](=O)[O-])cc(C(F)(F)F)cc1[N+](=O)[O-]", "values": [{"measurement": "max response", "setting": "[2]", "value": 5.96, "unit": "%"}, {"measurement": "Potency", "setting": "[3]", "value": "inactive"}, {"measurement": "max response", "setting": "[5]", "value": 3.32, "unit": "%"}]}, {"smiles": "CC1(C)CN=C(NN=C(/C=C/c2ccc(C(F)(F)F)cc2)/C=C/c2ccc(C(F)(F)F)cc2)NC1", "values": [{"measurement": "Potency", "setting": "[12]", "value": "35.5 µM (active)"}, {"measurement": "Potency", "setting": "[8]", "value": "31.6 µM (active)"}, {"measurement": "max response", "setting": "[2]", "value": -117, "unit": "%"}, {"measurement": "Potency", "setting": "[3]", "value": "39.8 µM (active)"}, {"measurement": "outcome", "setting": "[10]", "value": "inactive"}]}, {"smiles": "COc1cc(Cl)c(OC)cc1Cl", "values": [{"measurement": "Potency", "setting": "[1]", "value": "inactive"}, {"measurement": "Potency", "setting": "[4]", "value": "inactive"}, {"measurement": "Potency", "setting": "[7]", "value": "inactive"}]}, {"smiles": "CC(C)(C)C(=O)[C@@H](Oc1ccc(Cl)cc1)n1cncn1", "values": [{"measurement": "Potency", "setting": "[1]", "value": "inactive"}, {"measurement": "max response", "setting": "[2]", "value": 38.3, "unit": "%"}, {"measurement": "Potency", "setting": "[3]", "value": "inactive"}, {"measurement": "Potency", "setting": "[4]", "value": "inactive"}, {"measurement": "activity change % (negative = inhibition)", "setting": "[6]", "value": "-10.6% (inactive)"}]}, {"smiles": "CCSC(C)CC1CC(=O)C(/C(CC)=N/OC/C=C/Cl)=C(O)C1", "note": "(stereo not drawn)", "values": [{"measurement": "activation", "setting": "[11]", "value": "3.31% (inactive)"}, {"measurement": "Potency", "setting": "[8]", "value": "inactive"}, {"measurement": "activation", "setting": "[9]", "value": "0.0799% (inactive)"}, {"measurement": "max response", "setting": "[2]", "value": 62.4, "unit": "%"}, {"measurement": "Potency", "setting": "[3]", "value": "inactive"}, {"measurement": "activity change % (negative = inhibition)", "setting": "[6]", "value": "-26.3% (inactive)"}]}, {"smiles": "CC(C)(C#N)N=NC(C)(C)C#N", "values": [{"measurement": "Potency", "setting": "[1]", "value": "inactive"}, {"measurement": "max response", "setting": "[2]", "value": 3.24, "unit": "%"}, {"measurement": "Potency", "setting": "[3]", "value": "inactive"}, {"measurement": "max response", "setting": "[5]", "value": -3.46, "unit": "%"}, {"measurement": "outcome", "setting": "[10]", "value": "inactive"}]}]}
